Shown are actives, neighbours in structure and some others; about 1.3% of the full set was active somewhere.
VLA-4 inh = inhibition in human VLA-4 binding assay, primary screen, VLA-4 allosteric modulator project, MLPCN library, flow cytometry, VLA-4 expressing cells; Integrin alpha-4 (Homo sapiens), P13612; ligand binding flow cytometry; inhibition, % (about 7 µM as worked out from the volumes in the protocol); hit rate 0.2% among 330,000; AID 2557, 2010; in the data active means inhibition above about 50%
Bfl-1 A1 inh = caspase 3/7 activation in MEF A1-2A-BIM cells, primary screen, A1 inhibitor project, cell-based, luminescence, HTS. Caspase-Glo 3/7 luminescence, 3 h; percent of clofoctol response, vehicle zero. caspase activation, % (no concentration beside the values). hit rate 0.066% among 330,000. AID 2462, 2010;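 active means over half of replicate activation scores above 10%, or exactly half above 10 with the replicate mean above 10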
NTR1 agonist = agonists of human NTR1, primary screen, imaging, U2OS cells, beta-arrestin-GFP, high content | NTR1-U2OS beta-arrestin-GFP spot imaging, agonist mode | activation, % at 20 µM | hit rate 0.17% among 330,000 | AID 493036, 2011;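 active means activation at or above 40% of the spot to cytoplasm intensity ratio, with at least 20 cells analyzed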
Beta2AR agonist = beta2AR agonists driving receptor internalization, primary screen, cell-based, FAP fluorogen, flow cytometry. Am2.2-beta2AR cells. response, % (no concentration beside the values). hit rate 0.43% among 340,000;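 active means response above a set limit, near 3 SD of response in nonfluorescent compounds, cut at about 42% in these data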
Target sequence (P07550 whole entry, looked up): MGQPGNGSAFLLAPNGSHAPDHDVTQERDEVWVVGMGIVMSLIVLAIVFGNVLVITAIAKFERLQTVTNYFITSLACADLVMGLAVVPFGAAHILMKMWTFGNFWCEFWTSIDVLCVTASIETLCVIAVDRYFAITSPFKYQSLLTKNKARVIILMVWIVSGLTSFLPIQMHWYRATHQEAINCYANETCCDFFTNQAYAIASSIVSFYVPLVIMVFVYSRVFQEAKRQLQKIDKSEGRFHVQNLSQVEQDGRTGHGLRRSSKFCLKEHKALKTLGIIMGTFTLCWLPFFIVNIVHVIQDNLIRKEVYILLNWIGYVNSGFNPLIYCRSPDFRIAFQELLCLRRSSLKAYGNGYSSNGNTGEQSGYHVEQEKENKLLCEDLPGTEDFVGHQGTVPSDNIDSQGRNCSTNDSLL
GRK2 aptamer HTS = compounds blocking aptamer binding on GRK2 – biochemical, human GRK2, bead flow cytometry, HTS, primary screen | inhibition of aptamer binding, % at 10 µM | FAM-aptamer displacement from GRK2 | hit rate 0.59% among 330,000 | Beta-adrenergic receptor kinase 1 (Homo sapiens), P25098;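 active means inhibition of aptamer binding above 40%, roughly 3 SD of noise, on plates passing a quality check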;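 further: median bead fluorescence of bound FAM aptamer so fluorescent compounds give negative values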
VLA-4 mod pick = retest of VLA-4 allosteric modulators, confirmation, cell-based, cherry-picked plates, U937, HUTS-21 LIBS antibody. U937 cells, HUTS-21 LIBS mAb binding, flow cytometry; LDV ligand present at threefold Kd. inhibition, % at 6.7 µM. hit rate 2% among 1,300. shares compounds with VLA-4 inh; in the data active means inhibition above about 40%
Each line names hits and unclear results; the compound was inactive in the other large screens (follow-up assays come after a bar, where shown).

CSc1ccc(CNCC(O)c2ccccc2)cc1 (stereo unspecified)	none
C=CS(=O)(=O)N(Cc1ccccc1Br)[C@H](CO)CC(C)C	none (no result: VLA-4 inh, Bfl-1 A1 inh, NTR1 agonist, GRK2 aptamer HTS)
C/C(CC(=O)Nc1cccc2c1CCCC2)=N\NC(=O)c1cccc2ccccc12	none | VLA-4 mod pick inactive
Cc1ccc(C)c(S(=O)(=O)N2CCN(C(=O)Cc3sc(C)nc3-c3ccc(F)cc3)CC2)c1	none (no result: VLA-4 inh, Bfl-1 A1 inh, NTR1 agonist, GRK2 aptamer HTS)
COc1ccc(C(=O)NCc2cccnc2)cc1C(=O)NCc1cccnc1	VLA-4 inh 56.1 | VLA-4 mod pick inactive
COc1ccc(N(CC(=O)Nc2cc(C)ccc2C)S(=O)(=O)c2c(C)[nH]c(=O)[nH]c2=O)cc1	none | VLA-4 mod pick inactive
Cc1nn(C)c(C)c1S(=O)(=O)N(CC(=O)NCc1cccs1)c1ccc(C(C)C)cc1	none
CCOC(=O)C1CCN(C2CC(=O)N(c3ccc(OCC)cc3)C2=O)CC1 (stereo unspecified)	none | VLA-4 mod pick inactive
COc1ccc(/C=N/NC(=O)CCc2n[nH]c(=O)[nH]c2=O)cc1O	none | VLA-4 mod pick inactive
CC(C)[C@H](NC(=O)c1ccc(Br)cc1)C(=O)NC1CCCCC1	none (no result: Bfl-1 A1 inh)
O=Cc1cnc(N2CCN(c3ccccc3)CC2)s1	VLA-4 inh 52.1 | VLA-4 mod pick inactive
COc1ccc(C(=O)Nc2ccccc2C(=O)NC(Cc2ccc(O)cc2)C(=O)NNC(=O)c2ccncc2)cc1 (stereo unspecified)	VLA-4 inh 56.1 | VLA-4 mod pick inactive
CC1CC(C)CN(C(=O)c2ccc(C(=O)c3ccccc3)cc2)C1 (stereo unspecified)	none
Cc1ccc(S(=O)(=O)N2[C@@H](c3ccc(Cl)cc3)C(C(=O)O)=C[C@H]2CC2CCCC2)cc1	none (no result: Bfl-1 A1 inh) | VLA-4 mod pick inactive
CCOc1ccc(S(=O)(=O)Nc2cc(OC)ccc2OC)cc1	VLA-4 inh 53.1 | VLA-4 mod pick 56.5
COc1ccc(Cl)cc1NC(=O)CN(C)C(=O)Cn1c(=O)oc2ccccc21	none | VLA-4 mod pick inactive
Cc1ccc2oc(C(=O)Nc3ccc(S(=O)(=O)Nc4ncccn4)cc3)c(C)c2c1	none
COc1ccc(C(=O)N(CCc2ccccc2)Cc2ccccc2)c(OC)n1	none | VLA-4 mod pick inactive
Cc1cc(=O)oc2cc(OC(C)C(=O)NCCCN3CCCC3=O)c(Cl)cc12 (stereo unspecified)	VLA-4 inh 51.8 | VLA-4 mod pick inactive
O=P(OCC1CCCO1)(OCC1CCCO1)OCC1CCCO1 (stereo unspecified)	none (no result: VLA-4 inh, Bfl-1 A1 inh, NTR1 agonist, GRK2 aptamer HTS)
CCOC(=O)c1sc2nc(C)nc(SCC(=O)N(C)C3CCS(=O)(=O)C3)c2c1C (stereo unspecified)	none | VLA-4 mod pick inactive
CC[C@@H]1C=C(C(=O)O)[C@H](c2ccc(Cl)cc2)N1S(=O)(=O)c1ccc(C)cc1	none (no result: Bfl-1 A1 inh)
Cc1ccc(NC(=O)C(C)c2ccc(-c3ccccc3)c(F)c2)cc1 (stereo unspecified)	VLA-4 inh 88.3 | VLA-4 mod pick inactive
COC(=O)c1ccncc1C(=O)Nc1ccc(Oc2ncc(C(F)(F)F)cc2Cl)cc1	VLA-4 inh 50 | VLA-4 mod pick inactive
Cc1ccc(NC(=O)Nc2ccccc2C(N)=O)cc1	none | VLA-4 mod pick inactive
COC(=O)c1ccccc1NC1=C/C(=N\S(=O)(=O)c2cccs2)c2ccccc2C1=O	none
CC(NC(=O)NC1CCCCC1)c1ccc2c(c1)OCO2 (stereo unspecified)	none | VLA-4 mod pick inactive
CC(C)c1onc(C(=O)NC2CCCC2)c1[N+](=O)[O-]	none
CCOc1ccc(C(=O)NCCC2=CCCCC2)cc1OCC	VLA-4 inh 51.8 | VLA-4 mod pick inactive
Cc1nnc(NC(=O)CCC(=O)N2CCN(S(=O)(=O)c3cc([N+](=O)[O-])ccc3C)CC2)s1	none
CCOC(=O)Nc1nc2ccc(Cn3cccc3)cc2[nH]1	none (no result: VLA-4 inh, Bfl-1 A1 inh, NTR1 agonist, GRK2 aptamer HTS)
CCOc1ccc(CNC(=O)C(=O)c2cn(CC(=O)N3CCOCC3)c3ccccc23)cc1OC	none
CC(=O)c1ccc(NC(=O)C(C)Sc2nnc3ccccn23)cc1 (stereo unspecified)	none
COc1cccc(C2CC(=O)Nc3cc(OC)c(OC)cc32)c1 (stereo unspecified)	none | VLA-4 mod pick inactive
O=C(c1cccc(Cl)c1)N1CCN(CCCc2ccccc2)CC1	none
CCCC[C@@H]1C=C(C(=O)O)[C@H](c2ccc(Cl)cc2)N1S(=O)(=O)c1ccc(C)cc1	none | VLA-4 mod pick inactive
CC1CCCC(NC(=O)/C=C/c2c(F)cccc2Cl)C1C (stereo unspecified)	none
O=C(N/N=C/c1cccc(Cl)c1)C1CCCC1	none
COc1cccc(CNC(=O)c2ccc(Cl)c(NC3=NC4CS(=O)(=O)CC4S3)c2)c1 (stereo unspecified)	none
COc1cc(/C=C2/C(=O)NN(c3ccc(Cl)cc3)C2=O)ccc1OC(=O)c1ccco1	none
Cc1ccccc1-c1nc2cc(Cl)ccc2c(=O)o1	none | VLA-4 mod pick inactive
COc1ccc(C(=O)N[C@H](C(=O)Nc2nc3c(s2)CCCC3)C(C)C)cc1	none
Cc1ccc(C(=O)NNC(=O)c2ccc3ccccc3c2O)cc1	none
C=CCn1c(SCC(=O)Nc2c(C)n(C)n(-c3ccccc3)c2=O)nc2ccccc2c1=O	VLA-4 inh 52 | VLA-4 mod pick inactive
O=C(CSc1nncs1)Nc1ccc(Cl)cc1C(F)(F)F	none
COc1ccc(CNC(=O)C2CCC(CNS(=O)(=O)c3ccccc3)CC2)cc1 (stereo unspecified)	none
O=C(NCc1cccc2[nH]ccc12)C1CCC(=O)N(CCc2ccc(Cl)cc2)C1 (stereo unspecified)	none
Cc1cc(Cl)ccc1NC(=O)Cn1cncn1	VLA-4 inh 53 | VLA-4 mod pick inactive
COc1ccc(CC(=O)NNC(=O)CSc2ccc(C)cc2)cc1	VLA-4 inh 53 | VLA-4 mod pick inactive
Cc1ccccc1NC(=S)c1ccc2ccccc2n1	none
CC1CN(CCOCCSc2ccccc2)CC(C)O1 (stereo unspecified)	none | VLA-4 mod pick inactive
CN(CC(=O)Nc1ccccc1C(F)(F)F)C(=O)Cn1c(=O)oc2ccccc21	none | VLA-4 mod pick inactive
CCn1c2ccccc2c2cc(NC(=O)c3cc(OC)cc(OC)c3)ccc21	none | VLA-4 mod pick inactive
COc1cc(C)nc(NS(=O)(=O)c2ccccc2Cl)n1	none | VLA-4 mod pick inactive
CCCNC(=O)CN(C1CCCCC1)S(C)(=O)=O	VLA-4 inh 91 | VLA-4 mod pick inactive
COCCN1C=C2C(=O)C(C)(OC(=O)c3cccs3)C(=O)C=C2C=C1CCCC(=O)OC (stereo unspecified)	VLA-4 inh 50 | VLA-4 mod pick inactive
CC(=O)c1ccc(-n2nncc2C(C)(C)C)cc1	none
Cc1ccc(C(=O)Nc2nc3nc(-c4ccccc4)cc(=O)n3[nH]2)cc1	none
COC(=O)c1ccc(C)c(NC(=O)c2ccc(Cl)c([N+](=O)[O-])c2)c1	VLA-4 inh 54 | VLA-4 mod pick inactive
COc1ccc(C(=O)/C=C/C(=O)N(Cc2ccc(F)cc2)C(C(=O)NC2CCCCC2)c2ccncc2)c(O)c1 (stereo unspecified)	none
CC1CCC(NC(=O)Cn2c(=O)oc3ccccc32)CC1 (stereo unspecified)	none | VLA-4 mod pick inactive
O=C(Nc1ccccc1)Nc1ccncc1	VLA-4 inh 62 | VLA-4 mod pick inactive

Compound activity as filed in PubChem.
